In PubChem BioAssay (EPA / NIEHS):
Where “and” joins values, the source holds several entries; their conditions need not be identical. Identical values can stand only once. Results filed as inconclusive are left out. Calls of active or inactive are those of the source. How the source made its calls, unless noted: active means hit-call score of the fitted dose curve at least 0.9, where 1 is the maximum; inactive means score below 0.9.

Key:
[1] = target: Estrogen receptor beta (Homo sapiens) (UniProt Q92731); assay: OT_ER_ERbERb_0480: Odyssey Thera (OT) 8-hour HEK293T Protein-Complementation Assay for Estrogen Receptor-beta/-beta Homodimer (AID 2283357; active means hit-call score of the fitted dose curve at least 0.9, where 1 is the maximum;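 further: active means signal gain over DMSO baseline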)
Procedure, shortened: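 Homodimerization of ER-beta LBD measured by protein-fragment complementation in HEK293T; 8 h dosing; fixed, Draq5 counterstain; fluorescence intensity gain over DMSO baseline, positive fitting direction; laser scanning cytometry.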

[2] = BSK_3C_TissueFactor: BioMAP Diversity Plus: 3C Assay for Tissue Factor Biomarker Activity (AID 2282997); conditions: BioMAP 3C HUVEC, tissue factor biomarker readout; actives raise or lower the signal
Procedure, shortened: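 Tissue factor on primary human umbilical vein endothelium was read by ELISA 24 h after dosing, gain or loss relative to DMSO. Cytotoxicity ran alongside via SRB (0.1%, TCA-fixed, 560 nm).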

[3] = BSK_3C_uPAR: BioMAP Diversity Plus: 3C Assay for Urokinase-type plasminogen activator receptor (uPAR) Biomarker Activity (AID 2282998); conditions: BioMAP 3C HUVEC, uPAR biomarker ELISA; actives raise or lower the signal
Procedure, shortened: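 Endothelial primary cells of human umbilical vein origin received test chemical; 24 h later uPAR was assayed by ELISA. Fitting was bidirectional, DMSO as negative control.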

[4] = BSK_4H_Eotaxin3: BioMAP Diversity Plus: 4H Assay for Eotaxin 3 Biomarker Activity (AID 2283000); conditions: primary human endothelial cells (HUVEC); actives raise or lower the signal
Procedure, shortened: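 Human umbilical vein endothelial cells (BSK_4H system) dosed with test chemical; Eotaxin-3 (CCL26) measured by ELISA 24 h after dosing. Bidirectional curve fitting relative to DMSO negative control as baseline.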

[5] = BSK_3C_Proliferation: Cell Proliferation Assessment in the BioMAP Diversity Plus: 3C Assay (AID 2283006); conditions: primary human endothelial cells (HUVEC);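 on AC50: potency may reflect either rise or fall in cell number versus DMSO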
Procedure, shortened: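 Proliferation as total protein: sulforhodamine B (0.1%) stain of TCA-fixed subconfluent human umbilical vein endothelial cells, absorbance 560 nm, 48 h after dosing. Activity fitted in both directions against DMSO baseline.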

[6] = read-out: E-selectin (Homo sapiens) (UniProt P16581); assay: BSK_3C_Eselectin: BioMAP Diversity Plus: 3C Assay for Eselectin Biomarker Activity (AID 2283015); conditions: primary human endothelial cells (HUVEC); actives raise or lower the signal
Procedure, shortened: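 E-selectin ELISA readout, fitted bidirectionally relative to DMSO, taken 24 h post-dosing in HUVEC cultures of the 3C system. Overt cytotoxicity tracked with sulforhodamine B staining of parallel wells.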

[7] = read-out: Interleukin-1 alpha (IL1a), IL1A (gene 3552); assay: BSK_BE3C_IL1a: BioMAP Diversity Plus: BE3C Assay for Interleukin-1 alpha (IL1a) Biomarker Activity (AID 2283016); conditions: primary human bronchial epithelial cells; actives raise or lower the signal
Procedure, shortened: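 IL-1a measured by ELISA after 24 h treatment of human primary bronchial epithelial cells, with gain or loss of signal fitted versus DMSO. Parallel cultures stained with SRB gauge overt cytotoxicity.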

[8] = read-out: Monocyte Chemoattractant Protein-1 (MCP1), CCL2 (gene 6347); assay: BSK_3C_MCP1: BioMAP Diversity Plus: 3C Assay for Monocyte Chemoattractant Protein-1 (MCP1) Biomarker Activity (AID 2283017); conditions: primary human endothelial cells (HUVEC); actives raise or lower the signal
Procedure, shortened: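 MCP-1 was measured by ELISA 24 h after dosing in primary HUVEC 3C cultures and fitted in both directions relative to DMSO; cytotoxicity was checked by SRB total-protein staining in parallel wells.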

[9] = read-out: Monocyte Chemoattractant Protein-1 (MCP1), CCL2 (gene 6347); assay: BSK_4H_MCP1: BioMAP Diversity Plus: 4H Assay for Monocyte Chemoattractant Protein-1 (MCP1) Biomarker Activity (AID 2283018); conditions: primary human endothelial cells (HUVEC); actives raise or lower the signal
Procedure, shortened: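 ELISA of MCP-1 (CCL2) 24 h after chemical dosing of HUVEC in the BioMAP 4H system. Gain or loss versus DMSO fitted; parallel SRB staining (560 nm) tracked overt cytotoxicity.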

[10] = read-out: Human Leukocyte Antigen - DR isotype (HLADR), HLA-DRA (gene 3122); assay: BSK_3C_HLADR: BioMAP Diversity Plus: 3C Assay for Human Leukocyte Antigen - DR isotype (HLADR) Biomarker Activity (AID 2283019); conditions: primary human endothelial cells (HUVEC); actives raise or lower the signal
Procedure, shortened: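 Bidirectional fitting against DMSO was applied to the HLA-DR ELISA signal from human umbilical vein endothelial cells, 24 h post-dose. Cytotoxicity came from parallel SRB total-protein staining; 3C proliferation was counted by SRB at 48 h.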

[11] = read-out: Interleukin-8 (IL8), CXCL8 (gene 3576); assay: BSK_3C_IL8: BioMAP Diversity Plus: 3C Assay for Interleukin-8 (IL8) Biomarker Activity (AID 2283020); conditions: primary human endothelial cells (HUVEC); actives raise or lower the signal
Procedure, shortened: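 IL-8 was measured by ELISA in HUVEC cultures 24 h after chemical dosing, with gain or loss of signal fitted relative to DMSO. Parallel SRB total-protein staining tracked overt cytotoxicity.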

[12] = read-out: Matrix Metallopeptidase 1 (MMP1), MMP1 (gene 4312); assay: BSK_BE3C_MMP1: BioMAP Diversity Plus: BE3C Assay for Matrix Metallopeptidase 1 (MMP1) Biomarker Activity (AID 2283024); conditions: primary human bronchial epithelial cells; actives raise or lower the signal
Procedure, shortened: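 ELISA measurement of MMP-1 after 24 h compound exposure of primary human bronchial epithelial cells. Changes in either direction fitted relative to DMSO; parallel SRB staining checked overt cytotoxicity.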

[13] = BSK_3C_Vis: BioMAP Diversity Plus: 3C Assay for Morphology Visualization (AID 2283025); conditions: primary human endothelial cells (HUVEC);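 further: fitted both ways so gain or loss versus DMSO counts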;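 on AC50: light microscopy image of cell morphology used as background control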
Procedure, shortened: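 Light-microscopy visualization of HUVEC cultures at 24 h post-treatment, with DMSO as baseline for bidirectional fitting.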

[14] = read-out: Pselectin, SELP (gene 6403); assay: BSK_4H_Pselectin: BioMAP Diversity Plus: 4H Assay for Pselectin Biomarker Activity (AID 2283026); conditions: primary human endothelial cells (HUVEC); actives raise or lower the signal
Procedure, shortened: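 ELISA of surface P-selectin on HUVEC, 24 h after dosing, with parallel SRB staining (0.1% after 10% TCA fixation, 560 nm) for overt cytotoxicity. Activity fitted in both directions relative to DMSO.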

[15] = BSK_4H_SRB: Viability Assessment in the BioMAP Diversity Plus: 4H Assay (AID 2283027); conditions: primary human endothelial cells (HUVEC);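 further: cells exposed to compound for 24 h before staining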;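 on AC50: curves fitted both ways versus DMSO so AC50 may be loss or gain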
Procedure, shortened: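 HUVEC, 24 h post-dose; 10% TCA fix, 0.1% SRB stain, A560 nm. Total protein = overt cytotoxicity, parallel to biomarker read. Bidirectional fit vs DMSO baseline.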

[16] = BSK_BE3C_SRB: Viability Assessment in the BioMAP Diversity Plus: BE3C Assay (AID 2283028); conditions: primary human bronchial epithelial cells;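 on AC50: fitted both ways so AC50 may mark signal gain or loss versus DMSO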
Procedure, shortened: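 Cytotoxicity read-out: SRB (0.1%) staining of TCA-fixed (10%) human lung bronchial epithelial cells, absorbance 560 nm, 24 h post-dosing. Curves fitted both directions relative to DMSO.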

[17] = read-out: Thrombomodulin, THBD (gene 7056); assay: BSK_3C_Thrombomodulin: BioMAP Diversity Plus: 3C Assay for Thrombomodulin Biomarker Activity (AID 2283029); conditions: primary human endothelial cells (HUVEC); actives raise or lower the signal
Procedure, shortened: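 ELISA measurement of thrombomodulin on HUVEC surface 24 h after chemical dosing; activity fitted in both directions relative to DMSO vehicle.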

[18] = read-out: Vascular endothelial growth factor receptor 2 (Homo sapiens) (UniProt P35968); assay: BSK_4H_VEGFRII: BioMAP Diversity Plus: 4H Assay for Vascular endothelial growth factor receptor 2 (VEGFR2) Biomarker Activity (AID 2283031); conditions: primary human endothelial cells (HUVEC); actives raise or lower the signal;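 on AC50: cell-surface VEGFR2 protein level quantified by ELISA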
Procedure, shortened: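 Measured by ELISA after 24 h of compound treatment: VEGFR2 on primary human umbilical vein endothelial cells, fitted in both directions relative to DMSO. Parallel cultures received SRB staining (560 nm) for overt cytotoxicity.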

[19] = read-out: Human Leukocyte Antigen - DR isotype (HLADR), HLA-DRA (gene 3122); assay: BSK_BE3C_HLADR: BioMAP Diversity Plus: BE3C Assay for Human Leukocyte Antigen - DR isotype (HLADR) Biomarker Activity (AID 2283032); conditions: primary human bronchial epithelial cells; actives raise or lower the signal
Procedure, shortened: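 Cell-surface HLA-DR ELISA readout at 24 h after dosing in the BE3C primary human lung bronchial epithelial system; gain or loss of signal against DMSO, with parallel sulforhodamine B staining of total protein for overt cytotoxicity.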

[20] = read-out: Vascular cell adhesion molecule 1 (VCAM1), VCAM1 (gene 7412); assay: BSK_4H_VCAM1: BioMAP Diversity Plus: 4H Assay for Vascular cell adhesion molecule 1 (VCAM1) Biomarker Activity (AID 2283033); conditions: primary human endothelial cells (HUVEC); actives raise or lower the signal
Procedure, shortened: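 VCAM-1 ELISA read 24 h after chemical dosing of HUVEC in the BioMAP 4H system, with gain or loss of signal fitted relative to DMSO. Parallel SRB staining (560 nm) checked overt cytotoxicity.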

Measured: AC50

E-selectin (Homo sapiens), sequence (P16581 whole entry, looked up): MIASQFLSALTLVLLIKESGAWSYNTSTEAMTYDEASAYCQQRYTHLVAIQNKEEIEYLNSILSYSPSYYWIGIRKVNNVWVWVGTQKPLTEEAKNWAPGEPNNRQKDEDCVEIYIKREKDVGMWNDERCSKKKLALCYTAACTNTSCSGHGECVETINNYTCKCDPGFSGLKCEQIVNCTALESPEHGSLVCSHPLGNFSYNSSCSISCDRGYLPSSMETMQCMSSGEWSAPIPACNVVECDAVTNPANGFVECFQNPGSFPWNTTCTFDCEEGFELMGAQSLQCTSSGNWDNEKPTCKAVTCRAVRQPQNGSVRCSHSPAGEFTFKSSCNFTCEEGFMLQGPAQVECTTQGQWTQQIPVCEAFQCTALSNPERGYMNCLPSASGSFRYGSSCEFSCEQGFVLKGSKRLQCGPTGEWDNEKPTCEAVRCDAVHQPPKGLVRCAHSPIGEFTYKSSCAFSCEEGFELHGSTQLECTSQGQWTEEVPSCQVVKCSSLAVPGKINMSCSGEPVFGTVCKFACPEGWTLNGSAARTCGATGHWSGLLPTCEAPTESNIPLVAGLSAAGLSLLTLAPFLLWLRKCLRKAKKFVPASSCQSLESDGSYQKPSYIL
Estrogen receptor beta (Homo sapiens), sequence (Q92731 whole entry, looked up, the tested form may be a part): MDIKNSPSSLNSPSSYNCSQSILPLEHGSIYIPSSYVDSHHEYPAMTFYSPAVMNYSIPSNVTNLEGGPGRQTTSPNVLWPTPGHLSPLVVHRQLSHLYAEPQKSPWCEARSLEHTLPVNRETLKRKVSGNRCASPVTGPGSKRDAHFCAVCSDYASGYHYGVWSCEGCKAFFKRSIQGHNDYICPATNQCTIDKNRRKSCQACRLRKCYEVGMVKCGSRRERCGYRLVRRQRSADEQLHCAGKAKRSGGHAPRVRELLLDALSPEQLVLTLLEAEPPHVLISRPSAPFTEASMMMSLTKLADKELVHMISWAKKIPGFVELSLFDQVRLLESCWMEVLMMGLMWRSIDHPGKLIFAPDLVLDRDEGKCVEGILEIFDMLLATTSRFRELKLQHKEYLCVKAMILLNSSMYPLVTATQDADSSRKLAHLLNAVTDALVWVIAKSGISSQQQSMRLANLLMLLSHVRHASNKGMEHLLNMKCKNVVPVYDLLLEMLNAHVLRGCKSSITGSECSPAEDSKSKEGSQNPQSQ

COc1cc(OC)nc(Oc2cccc(Oc3nc(OC)cc(OC)n3)c2C(=O)O)n1
inactive: [1]

CCCOC(=O)c1ccccc1C(=O)OCCC
active: [6] 36.4 µM | [8] 20 µM | [10] 7.06 µM | [19] 0.274 µM
not listed: [1]
inactive: all other assays above

O=C1Nc2ccc(Cl)cc2C(c2ccccc2)=NC1O (stereo not given)
inactive: [1]

O=C(O)CCCc1ccc(N(CCCl)CCCl)cc1
active: [2] 20 µM and 12.3 µM | [3] 20 µM and 16.3 µM | [4] 26.3 µM and 20 µM | [5] 12.1 µM and 6.56 µM | [6] 20 µM | [7] 20 µM | [8] 20 µM and 28.2 µM | [10] 15.8 µM and 13.4 µM | [13] 38.9 µM and 38.6 µM | [14] 13.6 µM and 20 µM | [15] 20 µM | [19] 22 µM and 29.6 µM | [20] 27.1 µM and 25.4 µM
inactive: [9] | [11] | [12] | [16] | [17] | [18]

Nc1ccc(Cl)c(Cl)c1
inactive: [1]

CC(C)(C)C(=O)CCl
active: [2] 20 µM | [4] 20 µM | [5] 16.9 µM | [6] 20 µM | [10] 20 µM | [19] 20 µM | [20] 25.7 µM
not listed: [1]
inactive: all other assays above

CCC(C)c1cc([N+](=O)[O-])cc([N+](=O)[O-])c1OC(=O)C=C(C)C (stereo not given)
active: [2] 9.89 µM | [3] 7.18 µM | [4] 6.83 µM | [5] 11.2 µM | [6] 14.4 µM | [7] 20.9 µM | [8] 12.8 µM | [9] 5.34 µM | [10] 5.85 µM | [11] 0.00641 µM | [12] 34.2 µM | [13] 14.5 µM | [14] 7.89 µM | [15] 20 µM | [16] 32.5 µM | [18] 8.71 µM | [19] 11.8 µM | [20] 9.17 µM
inactive: [17]

O=[N+]([O-])C=Cc1ccccc1
inactive: [17] | [18]
active: [2] 4.68 µM | [3] 5.53 µM | [4] 9.12 µM | [5] 1.37 µM | [6] 6.94 µM | [7] 2.28 µM | [8] 7.71 µM | [9] 8.93 µM | [10] 2.15 µM | [11] 10 µM | [12] 11.3 µM | [13] 8.8 µM | [14] 5.78 µM | [15] 5.27 µM | [16] 24.3 µM | [19] 1.56 µM | [20] 11.5 µM

Clc1ccc(-c2ccccc2)cc1
active: [4] 30.5 µM | [9] 27.5 µM | [14] 28.2 µM | [15] 35.3 µM | [20] 32.9 µM
not listed: [1]
inactive: all other assays above

O=P(O)(Oc1ccccc1)Oc1ccccc1
inactive: [1]

Nc1cc(Cl)cc(Cl)c1
inactive: [1]

CCCC=NO
inactive: [1]

C=CCN(CC=C)C(=O)C(Cl)Cl
inactive: all assays above

O=c1c2ccccc2c(=O)c2c1cc(Cl)c1[nH]c3c([nH]c12)c(Cl)cc1c(=O)c2ccccc2c(=O)c13
active: [2] 15.8 µM | [4] 24.8 µM | [12] 20 µM
not listed: [1]
inactive: all other assays above

CC(C)[C@@H](C(=O)O[C@@H](C#N)c1cccc(Oc2ccccc2)c1)c1ccc(Cl)cc1
inactive: [1]
